This note sets out measurements from PubChem BioAssay.

The target in one assay is Albumin (Bos taurus) (UniProt P02769). The experiment in a line: compounds binding labelled BSA control protein – biochemical, small-molecule microarray, Alexa647 label, 635/667 nm fluorescence, artefact control for SMM control protein annotation, profiling panel (AID 1118).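 Also: score merges 667 nm emission intensity and signal-to-noise per printed compound spot.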 Conditions: BSA-A647 binding, fluorescence 635 nm, higher = more signal.
Sequence of Albumin (Bos taurus) (P02769 whole entry, looked up): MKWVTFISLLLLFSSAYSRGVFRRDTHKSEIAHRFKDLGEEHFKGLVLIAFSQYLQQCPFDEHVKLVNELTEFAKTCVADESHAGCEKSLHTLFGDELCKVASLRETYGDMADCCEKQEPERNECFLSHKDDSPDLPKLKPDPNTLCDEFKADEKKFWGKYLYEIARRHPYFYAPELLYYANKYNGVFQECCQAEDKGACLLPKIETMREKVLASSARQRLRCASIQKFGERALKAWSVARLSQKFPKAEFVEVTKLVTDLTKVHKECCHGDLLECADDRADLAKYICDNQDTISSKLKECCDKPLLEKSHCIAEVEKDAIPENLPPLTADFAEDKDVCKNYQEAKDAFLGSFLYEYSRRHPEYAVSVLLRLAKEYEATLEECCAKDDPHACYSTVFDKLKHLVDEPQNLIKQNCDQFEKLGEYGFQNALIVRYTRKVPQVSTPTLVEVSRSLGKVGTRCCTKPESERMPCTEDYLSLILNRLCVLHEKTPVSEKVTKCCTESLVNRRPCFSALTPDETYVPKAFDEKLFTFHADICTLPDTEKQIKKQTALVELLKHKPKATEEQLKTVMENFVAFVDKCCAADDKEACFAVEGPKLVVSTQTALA
Assay [1] can be described thus: probe aXIP binding to arrayed compounds – biochemical, NeuroSMM set, 635/667 nm fluorescence, primary screen (AID 1119).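 Also: probe is the protein aXip251-270 applied at 1 µg/mL to compound-printed slides; binding of probe to printed compounds measured as 667 nm fluorescence plus signal to noise.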 Conditions: small-molecule microarray, higher = more signal, called active from +8 up or from −8 down.
Assay [2] in a line: probe aNOTCH3 binding on compound microarray – biochemical, small-molecule microarray, 635/667 nm fluorescence, primary screen (AID 1120).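 Also: probe is a biotin-tagged antibody raised against NOTCH3 rather than NOTCH3 protein; score merges spot fluorescence near 667 nm with spot signal to noise.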 Conditions: higher = more signal.
Assay [3] in a line: probe aNOTCH2 binding on compound microarray – biochemical, small-molecule microarray, 635/667 nm fluorescence, primary screen (AID 1121).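 Also: score merges feature fluorescence read at 667 nm with its signal to noise.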 Conditions: higher = more signal.
Assay [4] addresses Carbonic anhydrase 2 (Homo sapiens) (UniProt P00918). The experiment in a line: compounds binding carbonic anhydrase 2 – biochemical, small-molecule microarray, Alexa647-labelled CAII, profiling panel (AID 1122). To be noted: CAII-A647 binding fluorescence, higher = more signal.
Assay [5] can be described thus: COS7 lysate on small-molecule microarray, probe aHis, 635 nm (AID 1123).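 Also: z-score combines 667nm fluorescence intensity with signal-to-noise per printed compound spot.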 To be noted: COS7 cell lysate, fluorescence, higher = more signal.
Assay [6] is described as follows: probe aLAP1 signal on lysate-treated microarray – cell lysate, small-molecule microarray, COS7 lysate, primary screen (AID 1124).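 Also: lysate comes from COS7 cells expressing LAP1 and is applied at 0.3 µg/mL; score merges spot fluorescence near 667 nm with signal-to-noise over triplicate slides.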 Conditions: probe aLAP1, fluorescence, higher = more signal.
The test system of the next assay is Sam68 (KHDRBS1). Kind of assay: compounds binding KHDRBS1 protein – biochemical, small-molecule microarray, 635 nm fluorescence, primary screen (AID 1125).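 Also: score merges 667 nm channel intensity with signal to noise over triplicate slides.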 To be noted: higher = more signal.
Assay [7] deals with Chordin-like protein 2 (CHRDL2). The experiment in a line: compounds binding chordin-like 2 – biochemical, small-molecule microarray, 635 nm fluorescence, primary screen (AID 1126).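 Also: printed compound slides probed with Chrdl2 protein at 4 µg/mL for 1 h at 4 C; score merges 667 nm emission intensity with signal to noise over three replicate slides.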 To be noted: fluorescence 635 nm, higher = more signal.
The target in assay [8] is Concanavalin-A (Canavalia ensiformis) (UniProt P02866). Kind of assay: compounds binding concanavalin A lectin – biochemical, small-molecule microarray, Alexa647 label, 635 nm, artefact control for SMM control protein annotation, primary screen (AID 1127).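 Also: z combines 667 nm emission intensity with signal-to-noise across three replicate slides.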 To be noted: ConA-A647 binding fluorescence, higher = more signal.
Sequence of Concanavalin-A (Canavalia ensiformis) (P02866 whole entry, looked up): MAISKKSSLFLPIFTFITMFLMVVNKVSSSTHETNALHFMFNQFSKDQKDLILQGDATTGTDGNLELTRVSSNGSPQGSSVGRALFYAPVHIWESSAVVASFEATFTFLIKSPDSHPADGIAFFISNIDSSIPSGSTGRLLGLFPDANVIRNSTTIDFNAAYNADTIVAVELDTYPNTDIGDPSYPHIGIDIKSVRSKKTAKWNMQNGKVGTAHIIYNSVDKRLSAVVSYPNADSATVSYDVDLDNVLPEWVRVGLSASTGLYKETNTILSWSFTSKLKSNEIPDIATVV
Assay [9] in a line: compounds binding Alexa647 anti-His antibody – biochemical, small-molecule microarray, 635 nm fluorescence, artefact control for SMM control protein annotation, primary screen (AID 1128).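 Also: score merges feature fluorescence with signal-to-noise for each printed compound spot.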 To be noted: higher = more signal.
Assay [10] relates to Human papillomavirus type 1a E7 protein (residues 1-88). Kind of assay: HPV1a E7 small-molecule binders, primary screen, biochemical, small-molecule microarray, residues 1-88, 635 nm (AID 1129). Conditions: small-molecule microarray binding, fluorescence 635 nm; higher = more signal.
The target of assay [11] is Focal adhesion kinase 1 (Homo sapiens) (UniProt Q05397). Kind of assay: PTK2 protein binding on printed compound slides – biochemical, small-molecule microarray, 635/667 nm fluorescence, BSA, DTT, primary screen (AID 1130).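 Also: composite of spot emission at 667 nm and signal to noise over triplicate slides.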 To be noted: 635 nm fluorescence, higher = more signal.
Sequence of Focal adhesion kinase 1 (Homo sapiens) (Q05397 whole entry, looked up): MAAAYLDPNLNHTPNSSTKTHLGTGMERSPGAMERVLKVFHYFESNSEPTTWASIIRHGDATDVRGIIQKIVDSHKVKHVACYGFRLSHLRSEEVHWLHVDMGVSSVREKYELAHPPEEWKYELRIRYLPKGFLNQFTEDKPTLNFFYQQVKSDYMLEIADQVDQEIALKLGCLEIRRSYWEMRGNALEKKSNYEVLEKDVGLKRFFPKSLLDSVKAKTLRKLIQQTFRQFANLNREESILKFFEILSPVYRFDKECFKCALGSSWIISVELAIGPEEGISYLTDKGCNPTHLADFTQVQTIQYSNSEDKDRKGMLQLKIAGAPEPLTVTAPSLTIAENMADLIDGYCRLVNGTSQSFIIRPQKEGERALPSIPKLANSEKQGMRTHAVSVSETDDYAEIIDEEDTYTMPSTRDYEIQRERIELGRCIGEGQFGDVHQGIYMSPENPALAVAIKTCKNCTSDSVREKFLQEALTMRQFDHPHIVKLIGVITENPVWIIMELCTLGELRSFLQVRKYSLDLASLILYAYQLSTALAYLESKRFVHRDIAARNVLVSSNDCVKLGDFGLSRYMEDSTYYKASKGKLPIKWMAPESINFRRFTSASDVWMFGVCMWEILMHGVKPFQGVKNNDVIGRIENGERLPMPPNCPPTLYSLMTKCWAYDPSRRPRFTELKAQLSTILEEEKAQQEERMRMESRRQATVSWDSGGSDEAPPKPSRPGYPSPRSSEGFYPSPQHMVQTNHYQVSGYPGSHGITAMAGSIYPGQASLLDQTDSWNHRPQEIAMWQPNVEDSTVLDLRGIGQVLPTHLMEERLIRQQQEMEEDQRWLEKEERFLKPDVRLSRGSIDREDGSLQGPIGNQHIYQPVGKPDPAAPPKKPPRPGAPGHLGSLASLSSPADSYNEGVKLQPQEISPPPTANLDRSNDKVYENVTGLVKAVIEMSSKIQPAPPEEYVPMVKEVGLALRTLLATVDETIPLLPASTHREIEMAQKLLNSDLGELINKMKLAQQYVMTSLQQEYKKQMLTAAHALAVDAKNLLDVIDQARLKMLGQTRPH
Assay [12] deals with Fibrinogen (Alexa647-labelled). The experiment in a line: Alexa647-fibrinogen binding to printed small molecules – biochemical, small-molecule microarray, 635/667 nm fluorescence, artefact control for SMM control-protein annotation, profiling panel (AID 1131).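 Also: z-score merges 667 nm fluorescence with per-spot signal-to-noise over triplicate slides.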 Conditions: fibrinogen-A647 binding fluorescence, higher = more signal.
Assay [13] concerns the target Follistatin (Homo sapiens) (UniProt P19883). Kind of assay: FST protein binding to printed compounds – biochemical, small-molecule microarray, 635/667 nm fluorescence, primary screen (AID 1132). Conditions: 635 nm fluorescence, higher = more signal.
Assay [14] has as its target Fibroblast growth factor 2 (Homo sapiens) (UniProt P09038). The experiment in a line: basic fibroblast growth factor binding to printed compounds – biochemical, small-molecule microarray, 635/667 nm fluorescence, primary screen (AID 1133). To be noted: FGF2, fluorescence 635/667, higher = more signal.
Assay [15] is described as follows: JC-1 mitochondrial potential readout, lung cancer cells – cell-based, A549, JC-1 fluorescence, basal, 24 h, 100 nL, profiling panel (AID 1138).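 Also: A549 lung adenocarcinoma cells under basal conditions with no added stimulus; test concentration not given here.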 Conditions: higher = more signal.
For another assay, the system named is Lefty1. The experiment in a line: Lefty1 protein binding to printed compounds – biochemical, small-molecule microarray, 635/667 nm fluorescence, primary screen (AID 1139). Conditions: fluorescence 635/667, higher = more signal.
The subject of assay [16] is wheat germ agglutinin (Triticum aestivum), Alexa647-labelled. The experiment in a line: Alexa647-WGA lectin binding to printed small molecules – biochemical, small-molecule microarray, 635/667 nm fluorescence, artefact control for SMM control-protein annotation, profiling panel (AID 1140).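 Also: score merges 667 nm feature emission with signal to noise over triplicate slides.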 To be noted: WGA-A647 binding, 635 nm fluorescence, higher = more signal.
Assay [17] has as its target Luciferin 4-monooxygenase (Photinus pyralis) (UniProt P08659). Kind of assay: inhibition of purified Photinus pyralis luciferase – biochemical, luminescence, purified enzyme, 2006 set, primary screen (AID 1141).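 Also: cell-free assay with purified firefly luciferase at 100 ng per well in PBS; test concentration not given here.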 Conditions: purified firefly luciferase, SteadyGlo luminescence, 30 min; higher = more signal, called active from +8 up or from −8 down.

Activity calls are given as the source filed them.

Sequence of Follistatin (Homo sapiens) (P19883 whole entry, looked up): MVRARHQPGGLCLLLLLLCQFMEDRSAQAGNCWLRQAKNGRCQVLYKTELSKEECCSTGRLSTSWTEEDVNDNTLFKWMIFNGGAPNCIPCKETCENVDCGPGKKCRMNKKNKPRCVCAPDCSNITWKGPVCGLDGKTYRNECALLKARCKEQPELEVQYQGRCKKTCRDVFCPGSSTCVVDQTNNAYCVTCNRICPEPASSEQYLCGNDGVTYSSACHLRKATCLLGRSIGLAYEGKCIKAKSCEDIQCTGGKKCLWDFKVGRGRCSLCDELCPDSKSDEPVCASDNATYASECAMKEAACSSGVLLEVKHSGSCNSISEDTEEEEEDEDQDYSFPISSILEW
Sequence of Luciferin 4-monooxygenase (Photinus pyralis) (P08659 whole entry, looked up): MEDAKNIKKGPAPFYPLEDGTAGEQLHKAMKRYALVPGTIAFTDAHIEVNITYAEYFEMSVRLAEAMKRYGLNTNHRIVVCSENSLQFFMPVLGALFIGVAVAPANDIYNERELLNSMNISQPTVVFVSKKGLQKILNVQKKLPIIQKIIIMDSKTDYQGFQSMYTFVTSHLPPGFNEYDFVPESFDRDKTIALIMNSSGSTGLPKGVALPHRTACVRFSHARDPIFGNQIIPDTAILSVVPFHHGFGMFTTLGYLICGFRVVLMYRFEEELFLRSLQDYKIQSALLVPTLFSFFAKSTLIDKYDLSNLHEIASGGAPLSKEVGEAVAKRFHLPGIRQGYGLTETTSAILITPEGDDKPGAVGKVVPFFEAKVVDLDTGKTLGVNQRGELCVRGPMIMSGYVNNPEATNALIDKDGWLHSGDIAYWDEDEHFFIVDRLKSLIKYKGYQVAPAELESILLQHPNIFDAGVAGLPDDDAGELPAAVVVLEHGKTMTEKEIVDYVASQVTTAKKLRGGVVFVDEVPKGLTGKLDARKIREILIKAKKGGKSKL
Sequence of Fibroblast growth factor 2 (Homo sapiens) (P09038 whole entry, looked up): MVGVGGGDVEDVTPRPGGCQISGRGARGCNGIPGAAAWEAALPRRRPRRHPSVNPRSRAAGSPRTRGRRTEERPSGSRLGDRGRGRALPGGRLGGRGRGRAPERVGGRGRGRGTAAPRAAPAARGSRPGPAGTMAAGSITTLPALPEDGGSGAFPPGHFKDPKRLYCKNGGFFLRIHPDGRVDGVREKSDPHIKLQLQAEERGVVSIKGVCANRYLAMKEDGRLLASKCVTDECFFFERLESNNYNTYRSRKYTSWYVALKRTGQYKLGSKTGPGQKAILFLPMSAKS

Turning to `Cc1ccc(S[C@]2(C(=O)NC(C)C)CC(=O)N(C3CCCCC3)[C@@H]2c2ccc(CO)cc2I)cc1`, the composite z-score in the assay with Albumin (Bos taurus) is 0.529; in [2], 0.0488; in assay [3], -0.0727; in [4], 0.645; in assay [5] it was 2.6; in assay [6], 0.487. Further, the composite z-score in the assay with Sam68 (KHDRBS1) is 1.28; in assay [7] it was -0.325; in assay [8] it was 1.11; in [9], 0.362; in assay [10], 1.11; in [11], 0.414. In addition, the composite z-score in assay [12] worked out at 0.703; in assay [13], 1.21; in [14], 0.396; in the assay with Lefty1, 0.964; in [16] it was 0.0189. The composite Z-score in assay [1] was 0.339 (inactive). The z-score in assay [15] is 1.04; in assay [17], 0.571 (inactive).
Turning to `CN1C(=O)[C@@H]2[C@@H](CC(COc3ccccc3)=C3[C@@H](CCc4ccccc4)OB(O)C[C@@H]32)C1=O`, the composite z-score with Albumin (Bos taurus) was -0.062; in assay [2], 0.135; in assay [3] it was -0.0073; in [4], 0.229; in assay [5], 0.71; in assay [6], 0.809. Also, the composite z-score in the assay with Sam68 (KHDRBS1) is 0.31; in [7], -0.102; in [8], -0.0514; in assay [9], -0.526; in assay [10], -0.211; in [11] it was -0.175. Besides, the composite z-score is 0.48 in assay [12]; 0.127 in assay [13]; -0.0572 in [14]; -0.0163 in the assay with Lefty1; 0.469 in assay [16]. For the same molecule, the composite Z-score in assay [1] was 0.581 (inactive). The results for the z-score in [15] and in assay [17] were 0.208 and -0.326 (inactive), respectively.
For the molecule `C=CC[C@]1(C(=O)NCC(O)CO)COC(c2ccc(OCCCO)cc2)=N1` (stereo not given in full), the composite z-score with Albumin (Bos taurus) was -0.506; in assay [2], 0.0897; in [3], -0.0209; in [4] it was 0.674; in assay [5], 1.56; in [6] it was 0.553. Further, the composite z-score with Sam68 (KHDRBS1) is -0.174; in assay [7], -0.582; in assay [8], -1.45; in [9], -0.493; in [10], 0.57; in assay [11], -0.0726. Moreover, the composite z-score is -1.36 in [12]; 0.821 in assay [13]; 1.01 in assay [14]; -0.513 in the assay with Lefty1; -0.326 in [16]. In assay [1], the composite Z-score was -0.181 (inactive). Moreover, the z-score was -0.565 in assay [15] and 0.0208 (inactive) in [17].
As to `NCCCCCCNC(=O)[C@@H]1C[C@@H]2C(=O)N3CCC[C@H]3C(=O)N2[C@@H]1c1cccc(OCCO)c1`, the composite z-score with Albumin (Bos taurus) was 0.81; in assay [2], 0.113; in [3], -0.15; in assay [4], 0.709; in [5], 0.729; in assay [6], 1.02. Moreover, the composite z-score with Sam68 (KHDRBS1) was 0.462; in assay [7] it was 1.16; in assay [8], 1.14; in assay [9], 2.14; in [10] it was 0.894; in assay [11], 0.0676. Besides, the composite z-score in assay [12] turned out to be 0.882; in assay [13], 0.832; in assay [14], 1.16; in the assay on Lefty1, 1.24; in [16] it was 0.938. In assay [1], the composite Z-score is 2.71 (inactive). The z-score in assay [15] was -0.383; in assay [17], -0.268 (inactive).
On to `C=C(CCCC)C(=O)CC[C@H](OC(=O)c1ccccc1-c1ccccc1C(=O)O)c1ccc(OCCO)cc1`, for which the composite z-score in the assay with Albumin (Bos taurus) is 0.763; in assay [2], 0.184; in assay [3] it was -0.185; in assay [4] it was 0.573; in assay [5], 1.2; in assay [6] it was -0.0334. For the same molecule, the composite z-score was 0.958 in the assay with Sam68 (KHDRBS1); 0.0139 in assay [7]; 0.969 in assay [8]; 0.321 in [9]; 0.632 in [10]; -0.0609 in assay [11]. For the same molecule, the composite z-score stood at 0.0905 in [12]; 0.571 in assay [13]; 1.26 in assay [14]; 1.1 in the assay on Lefty1; 0.708 in assay [16]. Besides, in assay [1], the composite Z-score is -0.235 (inactive). Further, the z-score in assay [15] was 0.128; in [17] it was -1.95 (inactive).
